An excerpt weighted towards active compounds, which were near 3.1% of everything screened.
CSC inhib = cancer stem cell viability inhibitors, primary screen, luminescence. cancer stem cell-like cells viability. inhibition, % at 7.5 µM. 300,000 compounds, 1.1% hits. AID 2717, 2010; in the data active means inhibition above about 75%; inconclusive means no clear call, values can overlap the other calls; tested in HMLE shEcad cells
PP1 inh = PP1-alpha phosphatase inhibitors, primary screen, counter-screen for PP5 inhibitor project, biochemical, fluorescence, OMFP substrate, single point. purified PP1alpha. Serine/threonine-protein phosphatase PP1-alpha catalytic subunit (Homo sapiens), P62136. 320,000 compounds, 0.9% hits. inhibition, % at 6.7 µM;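 active means inhibition above the mean inhibition of all tested compounds plus 3 SD, computed separately for each screening campaign, cut at about 15% in these data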
Target sequence (P62136 whole entry, looked up): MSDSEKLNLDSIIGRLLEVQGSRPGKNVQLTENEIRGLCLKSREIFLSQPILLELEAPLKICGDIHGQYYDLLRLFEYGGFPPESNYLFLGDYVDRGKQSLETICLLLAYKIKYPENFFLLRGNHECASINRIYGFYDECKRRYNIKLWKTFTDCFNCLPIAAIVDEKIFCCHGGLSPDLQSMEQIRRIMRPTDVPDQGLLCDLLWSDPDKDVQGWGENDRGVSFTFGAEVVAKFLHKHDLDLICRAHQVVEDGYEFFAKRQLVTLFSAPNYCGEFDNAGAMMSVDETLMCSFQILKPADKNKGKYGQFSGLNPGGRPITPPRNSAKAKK
PP5 inh = PP5 phosphatase inhibitors, primary screen, biochemical, fluorescence | purified PP5c, OMFP substrate fluorescence | inhibition, % at 6.7 µM | 320,000 compounds, 0.18% hits | AID 1987, 2009;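 active means inhibition above the campaign's mean inhibition across all tested compounds plus 3 SD, cut at about 9.5% in these data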;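 further: 0% = DMSO only and 100% = 100 µM cantharidin control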
Beta cell apopt = inhibitors of cytokine-induced beta cell apoptosis, primary screen, luminescence. protection from apoptosis, % (test concentration not listed). INS-1E cytokine-induced death, ATP luminescence, 48 h; percent of positive-control rescue, neutral wells zero. 300,000 compounds, 0.8% hits;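 active means Every replicate reaches about 75%, or at least half do and their mean reaches it too, limit read from the data; inconclusive means At least half of replicates reach the limit but their mean does not; inactive means Under half of replicates reach the limit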;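 further: 0% = cytokine-treated negative control wells and 100% = positive control rescue; higher means more ATP so stronger rescue from cytokine killing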
SKKanGAS inh = S. pyogenes SKKanGAS growth inhibitors in kanamycin, primary screen, streptokinase expression inhibitor project, SKKanGAS strain, BacTiter-Glo luminescence; 6 h; inhibition, % at 7.5 µM; 300,000 compounds, 1.3% hits;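 active means mean replicate score, as percent of positive control median, at least 50; inconclusive means mean below 50 but one replicate at or above 50; inactive means mean and every replicate below 50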;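 further: strain carries kanamycin resistance gene driven by streptokinase promoter and grows in 40 µg/ml kanamycin; loss of luminescence reflects streptokinase promoter inhibition or plain growth inhibition; 0% = median of DMSO wells and 100% = positive control at its reference dose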
* hit, by the source's call; ? = inconclusive; · = no result given.

SMILES | CSC inhib | PP1 inh | PP5 inh | Beta cell apopt | SKKanGAS inh
CCCCCc1cc(O)c2c(C)cc(=O)oc2c1 | 60.9 | -2.1 | -0.7 | 130.0* | 12.5
O=c1cc(O)nc(SC23CC4CC(CC(C4)C2)C3)[nH]1 | -7.0 | 15.6* | 1.5 | -6.4 | 25.1
CCCCN(C)C1=CC2=CC(=C(C#N)C#N)CCC2CC1 (stereo not given) | 2.8 | -72.4 | -57.3 | 1.9 | -4.9
CN(CC(=O)Nc1ccccc1Cl)C(=O)c1cc(C2CC2)nn1-c1ccccc1 | · | -0.8 | -1.1 | -3.4 | ·
COCCNC(=S)N(CCc1c(C)[nH]c2ccccc12)Cc1cccnc1 | -6.6 | -2.9 | -1.5 | -1.3 | 6.5
CCCCCC(=O)NC(=S)NC1C2CC3CC(C2)CC1C3 (stereo not given) | 57.0 | 0.0 | 1.2 | · | 83.2*
CCCOc1ccc(-c2nc(N3CCN(C)CC3)c3ccccc3n2)cc1 | 19.0 | 1.1 | 3.0 | 7.5 | 0.6
O=C(/C=C/c1ccc(N2CCCCC2)c([N+](=O)[O-])c1)c1ccc(O)cc1 | 109.8* | 2.0 | 5.0 | 7.4 | 37.2
COc1ccc(Cc2[nH]n3c(=O)c(Cl)c(C)nc3c2-c2ccccc2)cc1 | 9.7 | 0.4 | 3.2 | -1.6 | 122.1*
CCN(Cc1ccccc1)S(=O)(=O)c1ccc(C(=O)N(CCCN(C)C)c2nc3cc(C)cc(C)c3s2)cc1 | 101.5* | 15.8* | 3.6 | · | 33.9
O=C(c1cc(-c2ccco2)on1)N1CCN(c2ccccc2)CC1 | 84.4* | 5.3 | -0.1 | -4.8 | -4.8
CCOC(=O)c1c(CN2CCCCC2)n(C)c2cc(Br)c(OC)cc12 | 1.0 | -0.6 | 4.0 | 9.6 | 1.4
CC(=O)Nc1nc2ccccc2n1Cc1ccccc1Cl | 33.3 | -2.3 | -0.1 | -7.3 | 51.6*
CCCC(O)(c1ccc(Cl)cc1)C(CN1CCOCC1)c1ccc(Cl)cc1 (stereo not given) | 93.7* | 4.0 | 1.2 | 7.3 | 30.3
COc1ccc(NC(=O)[C@H](Cc2c[nH]c3ccccc23)NC(=O)[C@@H]2Cc3ccccc3CN2)cc1 | -2.8 | 6.6 | 0.6 | · | 0.2
O=C(CCS(=O)(=O)c1ccccc1)Nc1nc2cc3c(cc2s1)OCO3 | 32.4 | -4.1 | 2.5 | -4.4 | -4.1
CC(=O)Nc1ccc(SC[C@H](C)CN2CC[C@H](C(C)(C)C)CCC2=O)cc1 | 101.9* | -1.5 | 1.7 | 5.6 | ·
Oc1cccc(Nc2nc(O)c(/C=C3\C=Nc4ccccc43)s2)c1 | 54.2 | -1.1 | -0.2 | 8.8 | ·
Cc1nc(=S)c2c([nH]1)-c1ccccc1CC21CCCCC1 | 4.4 | -2.4 | -0.3 | 5.2 | 100.1*
CC1(c2ccccc2)CC(C)(C)N2C(=O)/C(=C3\SC(=S)NC3=O)c3cccc1c32 (stereo not given) | 105.1* | -2.6 | -0.8 | -0.3 | 113.9*
COc1cc(C(=O)OCC(=O)NCc2ccc(F)cc2)ccc1OCC(C)C | 6.8 | -1.5 | 3.3 | -1.9 | -16.9
CCc1ccc(NS(=O)(=O)c2ccc3oc(=O)ccc3c2)cc1 | -5.8 | 5.2 | 7.7 | · | 1.8
CCN(C(=O)c1ccc(C(C)(C)C)cc1)c1nnc(Cn2nnc3ccccc32)s1 | 62.0 | 13.6 | 4.5 | 111.8* | 23.2
O=C(Nc1ccc(N2CCN(C(=O)c3ccccc3)CC2)cc1)c1ccc([N+](=O)[O-])o1 | · | · | · | · | 2.6
O=C(CCc1ccccc1)Nc1nnc(-c2ccc3c(c2)CCCC3)o1 | 9.6 | 19.7* | -0.8 | -8.5 | 85.2*
SMILES | CSC inhib | PP1 inh | PP5 inh | Beta cell apopt | SKKanGAS inh
Cc1cc2c(c(/C=C/C(=O)c3ccccc3)c1)OC1(C=C2)Oc2ccccc2C(=O)N1C (stereo not given) | 138.0* | 5.5 | 2.7 | -4.9 | 22.4
CC/C(=C(\c1ccc(O)cc1)c1ccc(OCCN(C)C)cc1)c1ccccc1 | 52.2 | -1.8 | 4.9 | 13.8 | 4.3
O=C1C(=O)c2ccc(-c3ccccc3)cc2-c2ccccc21 | 130.8* | -0.2 | 2.8 | 97.9* | 101.3*
Cc1ccc(C2C(C(=O)c3ccco3)=C(O)C(=O)N2c2nnc(C)s2)cc1 (stereo not given) | -18.8 | 6.8 | 0.9 | -2.9 | -3.9
COc1ccc([C@H]2/C=C\CN(C(=O)c3ccc(C)cc3)[C@@H](C)C(=O)N2Cc2ccc(F)cc2)cc1 | · | 2.5 | 3.0 | 4.1 | 9.4
Cc1c(Cl)cccc1N(Cc1ccc(C(=O)O)cc1)S(=O)(=O)c1ccccc1 | -14.5 | -1.3 | -2.8 | 6.6 | 4.9
COc1ccc2nc(NNC(=O)c3cc(=O)c4ccccc4o3)sc2c1 | 8.6 | 4.3 | 0.3 | 6.5 | 49.8*
COc1ccc(F)cc1C(=O)C1CCCN(Cc2c(C)n(C)n(-c3ccccc3)c2=O)C1 (stereo not given) | -5.6 | -2.2 | -2.0 | -8.1 | 2.9
O=S(=O)(Nc1nccs1)c1ccc(Nc2nnc(-c3ccccc3)c3ccccc23)cc1 | -7.7 | 16.9* | 5.3 | 2.3 | 103.2*
CCOCCCNc1ncnc2c1[nH]c1ccccc12 | -5.2 | -2.2 | 2.2 | 78.3* | 0.1
Cc1ccc(-c2cc(N)nc(-c3ccccc3)c2)cc1 | 37.4 | 6.4 | 7.3 | 2.5 | 0.2
COc1ccc2[nH]c(=O)c(CN(C3CCCCC3)C(c3nnnn3Cc3ccco3)C(C)C)cc2c1 (stereo not given) | 5.6 | 20.5* | 5.6 | 0.6 | 19.2
CCOc1ccccc1OCCC(=O)N1CCN(S(=O)(=O)c2ccccc2[N+](=O)[O-])CC1 | · | -0.2 | 0.3 | -1.5 | ·
NC(=O)CC(NC(=O)Cc1ccc(Br)cc1)c1ccc(NC2CCCCCC2)c([N+](=O)[O-])c1 (stereo not given) | 76.1* | 2.1 | 3.7 | -8.0 | 18.3
O=C1C2CC=CCC2C(=O)N1c1ccc(NCCc2ccccc2)c([N+](=O)[O-])c1 (stereo not given) | 80.0* | -0.2 | 3.1 | -10.5 | -9.3
O=C(NCc1ccco1)C(=O)NCC1OCCN1C(=O)c1ccc(Cl)cc1 (stereo not given) | -22.1 | -1.1 | 2.5 | 1.4 | -4.5
COc1cccc(-c2cc(C(=O)Nc3cnn(Cc4ccccc4C)c3)no2)c1 | · | 8.2 | 0.3 | -2.5 | -5.3
CN(C)c1ccc(/C=N/NC(=O)c2ccc(-n3cnnn3)cc2)cc1 | · | -0.3 | -1.5 | 0.4 | ·
CC1(C)Cc2c(c(N3CCOCC3)nc3sc4c(NN)ncnc4c23)CS1 | 87.2* | 2.9 | -0.9 | 81.1* | 17.4
CCn1c(=NC(=O)CCS(=O)(=O)c2ccccc2)sc2cccc(OC)c21 | -5.9 | 3.5 | 6.3 | 87.3* | 34.2
O=C(COc1ccc(Cl)cc1[N+](=O)[O-])N/N=C/c1cccs1 | 41.4 | -4.4 | -2.7 | -6.0 | 1.3
Cc1cccc(NC(=O)CSc2nnc(C)c(C)n2)c1 | -1.7 | -0.1 | 0.6 | -2.6 | 1.4
CCCOc1ccc(-c2nc(N3CCN(CC)CC3)c3ccccc3n2)cc1 | 88.2* | 7.6 | 4.4 | 6.6 | 1.0
NS(=O)(=O)c1ccc(NC(=O)Nc2ccc3c(c2)OCO3)cc1 | 2.7 | · | · | -2.5 | -9.3
Cc1c(C)c2c(OCC(=O)NC3CC3)cc3c(c2oc1=O)CCC(C)(C)O3 | 7.2 | 1.0 | 5.0 | 3.6 | -1.4
